Bioassay records (PubChem BioAssay)
Shown is part of a subset that was picked to be rich in hits.
ST2 inh: inhibitors of human ST2 (IL1RL1) binding to IL-33. Q01638. 2.3% of 78,000 active. inhibition, % for hits at 17 µM. AlphaLISA ST2-Fc/biotin-IL-33 interaction, 1 h; in the data active = inhibition above about 30%
Target sequence (Q01638 whole entry, looked up): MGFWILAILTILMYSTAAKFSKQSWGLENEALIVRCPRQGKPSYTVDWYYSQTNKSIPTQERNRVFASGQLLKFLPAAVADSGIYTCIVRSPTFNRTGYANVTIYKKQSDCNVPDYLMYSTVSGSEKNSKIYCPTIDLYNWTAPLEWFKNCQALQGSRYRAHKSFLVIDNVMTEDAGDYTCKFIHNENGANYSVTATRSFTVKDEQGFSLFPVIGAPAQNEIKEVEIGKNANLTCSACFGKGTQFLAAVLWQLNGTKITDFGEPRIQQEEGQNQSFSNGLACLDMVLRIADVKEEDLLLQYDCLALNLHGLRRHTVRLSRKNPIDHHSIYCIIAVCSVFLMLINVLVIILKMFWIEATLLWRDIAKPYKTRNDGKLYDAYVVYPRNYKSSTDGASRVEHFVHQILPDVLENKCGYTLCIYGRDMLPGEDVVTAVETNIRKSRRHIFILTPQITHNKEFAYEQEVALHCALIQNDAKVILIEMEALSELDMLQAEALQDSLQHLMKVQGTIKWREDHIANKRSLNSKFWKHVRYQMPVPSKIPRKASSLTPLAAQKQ
Large screens that a line does not name were inactive; ! = a repeat was not active.

Cc1c(O)ccc2c(=O)c(Oc3ccccc3)coc12	none
CCOc1ccc(-c2cn(-c3cc(C)ccc3C)c(=O)[nH]2)cc1Cl	none
CCOc1ccnc(NCCc2nccs2)n1	none
O=C1N(Cc2cccnc2)CCCC12CCN(Cc1ccc(Cl)s1)C2 (stereo not drawn)	none
O=C(O)CN1C(=O)COc2ccc(Cl)cc21	none
Cc1ccc(OCC(=O)Nc2ccc(C)cc2[N+](=O)[O-])c(C)c1	none
CCc1nc(CN(C)C(CC)c2cccnc2)c(C)[nH]1 (stereo not drawn)	none
O=C1C[C@@H]2CCN(Cc3ccccc3)C[C@@H]2CCN1C1CCCCC1	ST2 inh 76.0%
COc1cc(NC(=O)Nc2nc3c(s2)C[C@]2(C)CC[C@@H]4[C@H](OC(=O)[C@H]4C)[C@H]2[C@@H]3C)cc(OC)c1	none
N#C/C(=C\c1ccc(F)cc1)c1nc(C2CC2)cs1	ST2 inh 52.0%
CCOc1ccc2nc(Cl)c(C3CC(c4ccccc4)=NN3C(=O)CCCC(=O)O)cc2c1 (stereo not drawn)	none
Cc1ccc(NC2=CC(=NS(=O)(=O)c3cccs3)c3ccccc3C2=O)c(C)c1	ST2 inh 89.0%
O=C(NCc1ccco1)c1cc2cc3ccc(Cl)cc3nc2o1	ST2 inh 34%
CCN1CCc2c(sc(NC(=O)c3ccc(C)c(C)c3)c2C(=O)OC)C1	none
CCN(CC)CCCNCc1ccccc1F	none
CCn1c2ccccc2c2cc(NC(=O)C(=O)Nc3cccc(C)n3)ccc21	none
Cc1ccc(O)c(NC(=O)c2ccc3c(c2)C(=O)N(C(C)(C)C)C3=O)c1	none
CCCC(=O)N1c2ccccc2-c2nnc(SC)nc2OC1c1ccccn1 (stereo not drawn)	none
COc1ccc(-n2nc(C(=O)N3CCCCC3C)c3c4ccccc4n(C)c3c2=O)cc1Cl (stereo not drawn)	ST2 inh 97%
CCC(C)(C)C1CCC2(CC1)SCC(=O)N2c1ccc(F)cc1 (stereo not drawn)	none
Cc1nc(C(C)C)ncc1C(=O)N1C[C@@H]2[C@@H]3CC[C@@H](C3)[C@@H]2C1	none
O=C(NC1CCCCC1)c1cc2cc3ccc(Cl)cc3nc2o1	ST2 inh 43%!
C#Cc1ccc(-c2c(-c3ccccc3)ncn2CCC(=O)OC)cc1	none
COc1cc(N2C(=O)C3C4C=CC(C4)C3C2=O)c(OC)cc1Cl (stereo not drawn)	none
O=C(Nc1ccccc1C(F)(F)F)C1c2ccccc2Oc2ccccc21	none
COc1ccc(C(O)=C2C(=O)C(=O)N(CCCn3ccnc3)C2c2ccccc2F)cc1 (stereo not drawn)	none
COc1cc(Br)cc(/C=C2/NC(=O)NC2=O)c1O	none
COCC(=O)N1CCCN(Cc2ccc(-c3ccccn3)cc2)CC1	none
O=C(CN1C(=O)C2(OCCCO2)c2ccccc21)NC1CCCCC1	none
Cc1cc(NC(=O)/C=C\c2ccc3c(c2)OCO3)nc2c1c(=O)oc1ccccc12	ST2 inh 43.0%
O=C(COc1cc(=O)n2c(n1)SCCC2)c1ccccc1	ST2 inh 64%
O=C(CSc1ccc(Cl)cc1)N1CCCCC1	none
OCCC1CN(Cc2cccc3c2OCO3)CCN1Cc1ccc(F)c(F)c1 (stereo not drawn)	none
Cc1cccc(-c2noc([C@@H]3C[C@@H](O)CN3C(C)C)n2)c1	none
CCOc1ccc(C(=O)Nc2cccc(Cl)c2)cc1Br	none
Cc1cccc(CSC2=NCCN2C(=O)c2cccs2)c1	none
CC1=CC(=NC(=NS(=O)(=O)c2ccc(C)cc2)c2ccccc2)C(C)=CC1=O	ST2 inh 44%
CCOC(=O)C1Nc2c(ccc(C(=O)O)c2C)C2C=CCC12 (stereo not drawn)	none
CS(=O)(=O)c1ccc(CC(=O)N2CCC3(CCCO3)CC2)cc1	none
O=C(CN1C(=O)/C(=C\c2ccc(Cl)cc2)Sc2ccccc21)NCCN1CCCC1	ST2 inh 33%
Cc1ccc(/C=C2/Sc3ccccc3N(CC(=O)NCc3ccccn3)C2=O)cc1	ST2 inh 32%
CCc1ccc(Cn2c(CNS(=O)(=O)c3ccc(CC(C)C)cc3)nc3cccnc32)cc1	none
O=C1NC(=Nc2ccccc2)S/C1=C/c1ccccn1	none
CC(C)NC(=O)C1CC1(c1ccccc1)c1ccccc1 (stereo not drawn)	none
CCSC1=N/C(=C\c2cc3c(cc2Cl)OCO3)C(=O)S1	none
CCOC(=O)C1(CCOC)CCN(Cc2cnn(C)c2)CC1	none
Cc1n[nH]c(C)c1CNC(=O)CCCn1cnc2ccccc2c1=O	none
COc1ccc(NC(=S)N[C@H]2C[C@H]3C(=O)NC[C@@H](CCC(=O)NC4CC4)N3C2)cc1	none
O=C(NC[C@H]1O[C@@H](CO)[C@@H](O)[C@H]1N1CCN(c2ccccc2)CC1)N1CCOCC1	none
OC(Cc1ccccc1)c1ccccc1 (stereo not drawn)	none
COc1ccc(S(=O)(=O)N=C2C=C(C(C)C)C(=O)C=C2C)cc1	none
O=C(Nc1nccs1)c1ccc2nc(-c3ccco3)c(-c3ccco3)nc2c1	ST2 inh 30%
CCOc1ccccc1C1C(C#N)=C(N)Oc2n[nH]c(-c3ccc(OC)cc3)c21 (stereo not drawn)	none
CC(=O)c1ccc(NC(=O)c2cc(S(=O)(=O)N3CCOCC3)ccc2Cl)cc1	none
CC(=O)Nc1cccc(OCc2cc(=O)n3cc(Cl)ccc3n2)c1	none
CC(=O)Nc1cccc(NC(=O)c2ccc(-c3ccccc3)cc2)c1	none
COc1cccc2cc(-c3nc(-c4ccc(Br)cc4)cs3)c(=O)oc12	none
N#Cc1c(N=c2oc3ccc(Br)cc3cc2C(N)=O)sc2c1CCCC2	none
CCN(CC)C(=O)CC[C@@H]1CNC(=O)[C@@H]2C[C@H](NC(=S)Nc3ccccc3)CN12	ST2 inh 36.0%
Cc1ccc(-n2ccc(N)c(C#N)c2=O)cc1	none
CC(C)(C)c1ccc(-c2cc(C[C@H]3CNCC[C@H]3CC(=O)NCc3ccc(F)cc3)no2)cc1	none
O=C1OC(c2cc([N+](=O)[O-])ccc2Cl)=N/C1=C\c1cccc(I)c1	none
O=C(CN1C(=O)/C(=C\c2ccc(Cl)cc2)Sc2ccccc21)NCCN1CCOCC1	ST2 inh 30%
COc1ccc(NCc2ccc([N+](=O)[O-])s2)cc1OC	ST2 inh 45%
CC1CC(C)CN(C(=O)c2ccc([N+](=O)[O-])cc2)C1 (stereo not drawn)	none
CC1(C)COC(CCCOc2ccc(Cl)cc2Cl)=N1	none
C=CCN1C(=O)NC(=O)/C(=C/c2ccc(OCc3ccccc3F)cc2)C1=O	none
Cc1ccc(C(=O)Nc2ccccc2C)cc1	none
CCOC(=O)C1(CCOC)CCN(Cc2ccc(N(C)c3ccccc3)cc2)CC1	none
Fc1ccccc1CN1CC[C@H](c2nnc(-c3ccco3)o2)C1	none
O=C1c2c(O)cc(O)cc2OC(c2ccc(O)c(O)c2)C1O (stereo not drawn)	none
CCOc1ccc(S(=O)(=O)NCCO)cc1	none
Cc1cc(CN2C(=O)NC(Cc3ccc(F)cc3)(C3CCNCC3)C2=O)on1 (stereo not drawn)	none
CCCCn1cnc2cc(NCc3ccc(Br)cc3)ccc21	none
O[C@@H]1C[C@@H](c2nc(-c3ccccc3)no2)N(Cc2c[nH]c3ccccc23)C1	ST2 inh 38%
CN(CCCc1nccn1C)c1nccc(N2CCC(O)C2)n1 (stereo not drawn)	none
Cn1c(=O)c(N)c2c3c(cccc31)C(=O)c1ccccc1-2	ST2 inh 31%
c1ccc(CN2CCN(C3CCCCCC3)CC2)cc1	none
Cn1ccnc1CN1CCCC(CNC(=O)NC2CCCC2)C1 (stereo not drawn)	none
COCCCNC(=O)c1cc2c(=O)n3cccc(C)c3nc2n1C	none
O=C(O)CCC(=O)Nc1ccc(I)cc1	none
Cc1nc2nc[nH]n2c(=O)c1NC(=O)Nc1ccccc1F	none
COc1cccc(NC(=O)/C(C#N)=C\c2cn(Cc3ccccc3)c3ccccc23)c1	ST2 inh 35.0%
N#CSCCCCOc1ccccc1Cl	none
CC(C)Cc1ccc(S(=O)(=O)Nc2ccccc2)cc1	none
CC(C)(C)CC(=O)NC1CC(=O)N(c2cccc(F)c2)C1 (stereo not drawn)	none
